# Source: PubChem BioAssay
# “And” between values parts separate entries of the source, which are not always exact repeats. Identical values can stand only once. Inconclusive results are not listed. For some assays here: Potency and affinity values are given separately. The source made the active and inactive calls. Unless noted, no rule for the calls is given here.
# Columns and labels:
# [1] = antimalarial activity against Dd2 strain (AID 2302;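 active = growth inhibition above 50% at the single 2 µM test dose, taken to imply half-maximal potency below 2 µM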;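 also: 0% = DMSO untreated growth and 100% = chloroquine plus artemisinin killed control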); conditions: P. falciparum Dd2 in RBCs, LDH growth readout, 72 h; at 2 µM; stronger effect = higher value
# [2] = target: L-lactate dehydrogenase (Plasmodium falciparum (isolate CDC / Honduras)) (UniProt Q27743); test: PfLDH activity inhibition – cell lysate, 3D7 strain, counter-screen for P. falciparum growth inhibition project (AID 2304);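 also: 0% = vehicle and 100% = reference inhibitor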; conditions: P. falciparum 3D7 crude extract, LDH APAD/NBT absorbance; at 2 µM; stronger effect = higher value
# Chain of L-lactate dehydrogenase (Plasmodium falciparum (isolate CDC / Honduras)) (Q27743 whole entry, looked up): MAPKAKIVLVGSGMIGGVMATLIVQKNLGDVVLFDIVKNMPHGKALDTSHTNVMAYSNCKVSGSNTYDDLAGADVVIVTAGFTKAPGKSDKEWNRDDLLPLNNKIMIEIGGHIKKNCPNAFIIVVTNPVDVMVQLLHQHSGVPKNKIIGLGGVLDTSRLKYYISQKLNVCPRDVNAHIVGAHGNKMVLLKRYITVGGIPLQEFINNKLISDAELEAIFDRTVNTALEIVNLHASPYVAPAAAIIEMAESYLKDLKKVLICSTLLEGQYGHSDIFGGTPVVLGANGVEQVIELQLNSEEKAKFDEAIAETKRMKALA
# [3] = inhibition of 3D7 malaria parasite growth – strain 3D7 (AID 2306);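 also: 0% = DMSO wells and 100% = chloroquine plus artemisinin control wells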; conditions: P. falciparum 3D7 erythrocytic growth, LDH absorbance, 72 h; at 2 µM; stronger effect = higher value
# [4] = compounds altering circadian rhythm period length – cell-based, LOPAC library, luminescence reporter (AID 2774); conditions: circadian reporter cells, at 7 µM, actives lie on both sides;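 also: values are relative to mean of DMSO wells on each plate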
# [5] = target: Calcium-dependent protein kinase 1 (Plasmodium falciparum (isolate 3D7)) (UniProt P62344); test: PfCDPK1 kinase inhibitors, biochemical, TCAMS library (AID 1159585; cut-off not given, nearly all actives have IC50 up to about 0.98 µM;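 also: inhibitors leave more ATP so luminescence rises with inhibition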); conditions: recombinant PfCDPK1, Kinase-Glo ATP depletion luminescence
# Chain of Calcium-dependent protein kinase 1 (Plasmodium falciparum (isolate 3D7)) (P62344 whole entry, looked up): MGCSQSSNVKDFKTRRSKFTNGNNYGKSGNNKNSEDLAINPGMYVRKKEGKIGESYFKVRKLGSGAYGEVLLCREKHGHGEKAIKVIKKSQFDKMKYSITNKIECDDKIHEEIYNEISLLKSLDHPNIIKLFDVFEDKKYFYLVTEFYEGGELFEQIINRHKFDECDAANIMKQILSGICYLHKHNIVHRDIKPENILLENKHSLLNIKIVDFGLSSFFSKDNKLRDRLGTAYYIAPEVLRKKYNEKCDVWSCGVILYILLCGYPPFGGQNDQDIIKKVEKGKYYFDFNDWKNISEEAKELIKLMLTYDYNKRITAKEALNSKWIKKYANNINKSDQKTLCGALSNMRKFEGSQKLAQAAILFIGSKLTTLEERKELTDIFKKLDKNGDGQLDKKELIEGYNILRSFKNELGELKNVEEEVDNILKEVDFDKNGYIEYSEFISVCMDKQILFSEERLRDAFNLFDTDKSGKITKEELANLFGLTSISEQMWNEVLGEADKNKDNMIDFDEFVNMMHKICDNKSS
# [6] = target: Plasmodium falciparum protein kinase 6 (PK6, PF3D7_1337100) (UniProt Q8IDW1); test: PfPK6 kinase inhibitors, biochemical, TCAMS library (AID 1159586); conditions: recombinant PfPK6, Kinase-Glo ATP depletion luminescence
# Chain of Plasmodium falciparum protein kinase 6 (PK6, PF3D7_1337100) (Q8IDW1 1-305): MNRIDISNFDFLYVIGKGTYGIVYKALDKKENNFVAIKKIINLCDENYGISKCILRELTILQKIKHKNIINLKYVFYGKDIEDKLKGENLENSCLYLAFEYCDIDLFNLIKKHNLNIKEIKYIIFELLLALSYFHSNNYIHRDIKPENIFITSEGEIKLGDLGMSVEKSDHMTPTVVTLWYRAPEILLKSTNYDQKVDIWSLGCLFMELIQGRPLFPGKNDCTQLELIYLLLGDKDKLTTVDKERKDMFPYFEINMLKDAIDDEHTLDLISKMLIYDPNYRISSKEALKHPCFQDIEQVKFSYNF
# [7] = target: Protein kinase 7 (PK7), Plasmodium falciparum 3D7 (PF3D7_0213400) (UniProt Q7YTF7); test: inhibition of Plasmodium PK7 catalytic activity – biochemical, TCAMS antimalarial set, Kinase-Glo luminescence (AID 1159587); conditions: recombinant PfPK7, Kinase-Glo ATP depletion luminescence
# Chain of Protein kinase 7 (PK7), Plasmodium falciparum 3D7 (PF3D7_0213400) (Q7YTF7 1-343): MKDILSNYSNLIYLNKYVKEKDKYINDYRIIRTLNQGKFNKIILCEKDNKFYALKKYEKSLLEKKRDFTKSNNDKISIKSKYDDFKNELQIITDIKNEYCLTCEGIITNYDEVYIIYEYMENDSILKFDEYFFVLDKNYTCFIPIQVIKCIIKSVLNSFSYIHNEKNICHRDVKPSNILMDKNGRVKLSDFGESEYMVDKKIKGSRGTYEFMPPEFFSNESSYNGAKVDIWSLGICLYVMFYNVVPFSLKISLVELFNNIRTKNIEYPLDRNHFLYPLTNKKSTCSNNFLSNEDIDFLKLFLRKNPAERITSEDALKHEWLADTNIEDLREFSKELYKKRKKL
# [8] = viability loss in pontine glioma line – cell-based, SU-DIPG-XIII, MIPE5.0, CellTiter-Glo, qHTS, dose response (AID 1347064; cut-off not given, nearly all actives have AC50 up to about 23 µM;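 as to AC50: cells exposed to compound for 48 hours before the viability read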); conditions: CellTiter-Glo ATP luminescence
# [9] = chitosan synthesis blockers in C. neoformans – flow cytometry, Cibacron Brilliant Red staining (AID 1347148); conditions: Cryptococcus neoformans chitosan, stronger effect = lower value; at 99.1 µM unless noted;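 also: compound exposure lasted three days at 37 degrees C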
# [10] = target: ATP-dependent translocase ABCB1 (Homo sapiens) (UniProt P08183); test: P-glycoprotein substrate transport blockade – cell-based (AID 377; in the data active = fluorescence slope change above about 50%); conditions: MDR1-expressing cells, fluorescent substrate accumulation slope; stronger effect = higher value; concentration not given here
# Chain of ATP-dependent translocase ABCB1 (Homo sapiens) (P08183 whole entry, looked up): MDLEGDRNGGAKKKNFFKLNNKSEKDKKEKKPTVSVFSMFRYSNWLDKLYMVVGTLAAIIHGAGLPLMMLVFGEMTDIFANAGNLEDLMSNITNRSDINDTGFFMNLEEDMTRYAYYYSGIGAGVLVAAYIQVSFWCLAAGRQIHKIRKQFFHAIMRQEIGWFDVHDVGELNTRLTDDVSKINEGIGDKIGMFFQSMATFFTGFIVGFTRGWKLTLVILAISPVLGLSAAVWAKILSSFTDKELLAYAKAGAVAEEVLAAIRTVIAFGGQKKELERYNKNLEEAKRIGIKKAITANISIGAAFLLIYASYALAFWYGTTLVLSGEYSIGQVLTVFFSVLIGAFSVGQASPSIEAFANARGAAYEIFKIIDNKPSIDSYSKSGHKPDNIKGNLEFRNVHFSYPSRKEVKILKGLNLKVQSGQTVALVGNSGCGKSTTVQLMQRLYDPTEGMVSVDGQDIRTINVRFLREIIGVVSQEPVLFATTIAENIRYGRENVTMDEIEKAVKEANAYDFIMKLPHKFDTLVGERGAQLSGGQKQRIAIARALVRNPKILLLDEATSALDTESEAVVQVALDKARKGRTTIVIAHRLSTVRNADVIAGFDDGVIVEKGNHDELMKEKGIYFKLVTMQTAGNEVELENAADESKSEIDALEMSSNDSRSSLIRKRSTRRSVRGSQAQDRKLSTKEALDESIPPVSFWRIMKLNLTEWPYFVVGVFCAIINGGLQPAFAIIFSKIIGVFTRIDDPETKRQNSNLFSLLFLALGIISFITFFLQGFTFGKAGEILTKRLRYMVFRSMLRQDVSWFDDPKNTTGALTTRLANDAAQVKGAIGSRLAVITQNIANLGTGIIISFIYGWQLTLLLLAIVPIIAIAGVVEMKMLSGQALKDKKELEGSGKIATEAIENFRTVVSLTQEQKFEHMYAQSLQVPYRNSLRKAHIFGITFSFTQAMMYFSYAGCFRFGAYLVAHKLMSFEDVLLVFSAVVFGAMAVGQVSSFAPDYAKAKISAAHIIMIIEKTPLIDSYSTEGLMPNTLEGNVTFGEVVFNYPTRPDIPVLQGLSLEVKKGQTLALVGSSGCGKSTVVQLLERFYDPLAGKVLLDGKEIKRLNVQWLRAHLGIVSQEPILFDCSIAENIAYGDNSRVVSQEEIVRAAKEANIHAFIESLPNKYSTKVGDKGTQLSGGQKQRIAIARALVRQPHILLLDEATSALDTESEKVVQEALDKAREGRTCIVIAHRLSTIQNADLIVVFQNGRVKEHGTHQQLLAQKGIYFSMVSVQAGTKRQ
# [11] = system: Neuropilin-2 / VEGF-C interaction (human); test: small molecules blocking Neuropilin-2/VEGF-C interaction – biochemical, microplate binding format, z-score (AID 743281); conditions: microplate NRP2/VEGF-C binding assay; stronger effect = lower value
# [12] = system: Aerobactin synthetase IucA (Klebsiella pneumoniae); test: inhibition of K. pneumoniae IucA enzyme – biochemical, Tocris library, absorbance (AID 1345561); conditions: purified IucA enzyme assay, absorbance (OD) read-out; stronger effect = lower value;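 tested at 8 µM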;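 also: 100% = enzyme without compound and 0% = no enzyme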
# [13] = P. berghei load reduction in hepatocytes – cell-based, HepG2, luciferase luminescence, HepG2 viability, primary screen (AID 624349; in the data active = parasite load remaining mostly below about 12%, no sharp cut-off; inactive = mostly above about 10%;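 also: 100% = mean of DMSO negative control wells on the same plate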); conditions: P. berghei liver stage in HepG2, luciferase luminescence, concentration not given here; parasite load remaining: stronger effect = lower value; viability: measured here: HepG2 viability without parasites
# [14] = growth inhibition, single agents and combos, CRL2098, cell-based, BGB or cisplatin IC20 combos, synergistic combos for chromothripsis tumors (AID 1671454; in the data active = inhibition above about 80%;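 also: cells exposed for 96 h before readout; 0% = vehicle DMSO and 100% = killing by high DMSO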); conditions: CRL2098 osteosarcoma cells, drug combinations, stronger effect = higher value
# [15] = growth inhibition, single agents and combos, HD-MB03, cell-based, BGB or cisplatin IC20 combos, synergistic combos for chromothripsis tumors (AID 1671455; in the data active = inhibition above about 83%;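 also: 0% = vehicle DMSO and 100% = high DMSO as cytotoxic control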); conditions: HD-MB03 medulloblastoma cells, stronger effect = higher value
# [16] = growth inhibition, single agents and combos, UWB1.289, cell-based, BGB or cisplatin combos, synergistic combos for chromothripsis tumors (AID 1671456; in the data active = inhibition above about 80%;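 also: cells exposed to compound for four days; 0% = vehicle DMSO and 100% = killing by high DMSO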); conditions: UWB1.289 ovarian carcinoma cells, stronger effect = higher value
# [17] = growth inhibition, single agents and combos, LFS_MB_2R, cell-based, cisplatin combos, synergistic combos for chromothripsis tumors (AID 1671457; in the data active = inhibition above about 80%;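 also: cells exposed to compound for four days before readout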); conditions: LFS_MB_2R medulloblastoma cells, stronger effect = higher value
# [18] = UWB1.289_BRCA1 ovarian cancer growth, cell-based, BGB or cisplatin combinations (AID 1671459; in the data active = inhibition above about 80%); conditions: UWB1.289 BRCA1 ovarian carcinoma, drug combinations, stronger effect = higher value
# [19] = drug combination toxicity in non-malignant astrocytes – cell-based, BGB or cisplatin IC20 combos, cytotoxicity control for chromothriptic childhood tumor combination screen (AID 1671460; in the data active = inhibition above about 80%;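 also: cells exposed to compounds for 96 hours before viability readout; 0% = vehicle and 100% = killing control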); conditions: Human astrocytes, viability inhibition, drug combinations, at 0.5 µM, stronger effect = higher value
# [20] = compounds altering HSF1 focus formation in cells – imaging, Selleck Cancer Library (AID 1347162; in the data active = plate-normalised HSF1 focus index below about 0.46); conditions: human cells, HSF1 nuclear foci imaging, at 10 µM; SSMD: measured here: HSF1 foci SSMD mean; cell count: measured here: cell number; plate-normalised HSF1 focus index: stronger effect = lower value
compound,measurement,setting,value
NC12CC3CC(CC(C3)C1)C2,growth inhibition,[1],-1% (inactive)
same,inhibition,[2],-7% (inactive)
same,growth inhibition,[3],98% (active)
same,period change,[4],-0.05 h (inactive)
same,outcome,[5],inactive
same,outcome,[6],inactive
same,outcome,[7],inactive
same,outcome,[8],inactive
same,fold fluorescence,[9],3.81 [at 330.6 µM] (inactive)
c1ccc([C@H]2CN3CCSC3=N2)cc1,fluorescence slope change,[10],63.5% (active)
same,growth inhibition,[1],1% (inactive)
same,inhibition,[2],5% (inactive)
same,growth inhibition,[3],93% (active)
same,period change,[4],-0.17 h (inactive)
same,outcome,[5],inactive
same,outcome,[6],inactive
same,outcome,[7],inactive
same,outcome,[8],inactive
N=C(N)c1ccc(OCCCCCOc2ccc(C(=N)N)cc2)cc1,fluorescence slope change,[10],28.9% (inactive)
same,growth inhibition,[1],98% (active)
same,inhibition,[2],-2% (inactive)
same,growth inhibition,[3],99% (active)
same,outcome,[5],inactive
same,outcome,[6],inactive
same,outcome,[7],inactive
Clc1cccc(Cl)c1NC1=NCCN1,fluorescence slope change,[10],110% (active)
same,period change,[4],0.005 h (inactive)
same,z-score,[11],0.177 (inactive)
same,remaining activity,[12],106% (inactive)
same,fold fluorescence,[9],4.6 [at 217.3 µM] (inactive)
CN1C(C(=O)Nc2ccccn2)=C(O)c2ccccc2S1(=O)=O,period change,[4],-0.07 h (inactive)
same,z-score,[11],-1.26 (inactive)
same,remaining activity,[12],127% (inactive)
same,outcome,[8],inactive
same,fold fluorescence,[9],4.04 [at 150.9 µM] (inactive)
CC[C@H](C)C(=O)O[C@H]1C[C@@H](C)C=C2C=C[C@H](C)[C@H](CC[C@@H]3C[C@@H](O)CC(=O)O3)[C@H]21,fluorescence slope change,[10],166% (active)
same,remaining activity,[12],113% (inactive)
same,fold fluorescence,[9],4.35 [at 123.6 µM] (inactive)
CCN(CC)CCCC(C)Nc1ccnc2cc(Cl)ccc12 (centres undefined),fluorescence slope change,[10],-4.1% (inactive)
same,growth inhibition,[1],96% (active)
same,inhibition,[2],-1% (inactive)
same,growth inhibition,[3],100% (active)
same,period change,[4],0.02 h (inactive)
same,outcome,[5],inactive
same,outcome,[6],inactive
same,outcome,[7],inactive
same,outcome,[8],inactive
Cc1noc(NS(=O)(=O)c2ccc(N)cc2)c1C,remaining activity,[12],91.4% (inactive)
CC(C)NCC(O)c1ccc(O)c(O)c1 (centres undefined),period change,[4],-0.07 hour (inactive) and 0.21 hour (inactive)
same,remaining activity,[12],108% (inactive)
same,outcome,[8],inactive
Oc1ccc(/C=C/c2cc(O)cc(O)c2)cc1,fluorescence slope change,[10],28.4% (inactive)
same,period change,[4],-0.215 h (inactive)
same,z-score,[11],-0.145 (inactive)
same,remaining activity,[12],117% (inactive)
same,outcome,[8],inactive
same,fold fluorescence,[9],7.05 [at 219.1 µM] (inactive)
CCC1(c2ccccc2)C(=O)NCNC1=O,period change,[4],-0.19 h (inactive)
same,remaining activity,[12],91.8% (inactive)
same,outcome,[8],inactive
c1ccc(CC2=NCCN2)cc1,growth inhibition,[1],0% (inactive)
same,inhibition,[2],-3% (inactive)
same,growth inhibition,[3],94% (active)
same,outcome,[5],inactive
same,outcome,[6],inactive
same,outcome,[7],inactive
CN(C)CCCN1c2ccccc2CCc2ccc(Cl)cc21,fluorescence slope change,[10],179% (active)
same,period change,[4],-0.12 h (inactive)
same,remaining activity,[12],96.8% (inactive)
same,outcome,[8],inactive
CCN(CCO)CCCC(C)Nc1ccnc2cc(Cl)ccc12 (centres undefined),growth inhibition,[1],0% (inactive)
same,inhibition,[2],-1% (inactive)
same,growth inhibition,[3],99% (active)
same,parasite load remaining,[13],156% (inactive) and 84.1% (inactive)
same,viability,[13],88.4% and 102%
same,outcome,[5],inactive
same,outcome,[6],inactive
same,outcome,[7],inactive
same,outcome,[8],inactive
CC1=C(CC(=O)O)c2cc(F)ccc2/C1=C\c1ccc(S(C)=O)cc1 (centres undefined),period change,[4],0.265 h (inactive)
same,remaining activity,[12],115% (inactive)
Nc1nc2c(ncn2COCCO)c(=O)[nH]1,period change,[4],-0.035 h (inactive)
same,remaining activity,[12],117% (inactive)
same,inhibition,[14]; at 0.5 µM,-82.3% (inactive) and -42.2% (inactive)
same,inhibition,"[14]; measured here: combination with BGB at IC20, at 0.5 µM",-65.6% and -27.8%
same,inhibition,"[14]; measured here: combination with cisplatin at IC20, at 0.5 µM",-92.2% and -76%
same,inhibition,[15]; at 0.5 µM,-9.51% (inactive) and -3.72% (inactive)
same,inhibition,"[15]; measured here: combo with BGB at IC20, at 0.5 µM",-2.11% and -3.06%
same,inhibition,"[15]; measured here: combo with cisplatin at IC20, at 0.5 µM",-19.5% and -6.04%
same,inhibition,[16]; at 0.5 µM,-7.84% (inactive) and 5.52% (inactive)
same,inhibition,"[16]; measured here: inhibition with BGB combination, at 0.05 µM",-9.01% and -4.82%
same,inhibition,"[16]; measured here: inhibition with cisplatin combination, at 0.05 µM",-11.4% and 12.5%
same,inhibition,[17]; at 0.5 µM,-16.1% (inactive) and -6.37% (inactive)
same,inhibition,"[17]; measured here: combination with cisplatin, at 0.5 µM",-14.9% and -19.4%
same,inhibition,"[17]; measured here: combination with cisplatin, at 5 µM",-76% and -8.06%
same,inhibition,"[18]; BGB combination, concentration series, at 5 µM",-23.1% and 1.37%
same,inhibition,[18]; at 0.5 µM,-9.4% (inactive) and 8.78% (inactive)
same,inhibition,"[18]; cisplatin combination, concentration series, at 5 µM",-14.8% and -13.6%
same,inhibition,[19],-9.43% (inactive) and 7.59% (inactive)
same,inhibition,[19]; measured here: combo with BGB IC20,-2.39% and 2.09%
same,inhibition,[19]; measured here: combo with cisplatin IC20,-29.6% and 5.16%
O=C1CCC(N2C(=O)c3ccccc3C2=O)C(=O)N1 (centres undefined),fluorescence slope change,[10],58.2% (active)
same,period change,[4],0.105 h (inactive)
same,remaining activity,[12],108% (inactive)
same,fold fluorescence,[9],3.34 [at 193.6 µM] (inactive)
CCC(C)(C)C(=O)O[C@H]1C[C@@H](C)C=C2C=C[C@H](C)[C@H](CC[C@@H]3C[C@@H](O)CC(=O)O3)[C@H]21,remaining activity,[12],114% (inactive)
same,SSMD,[20],1.41
same,cell count,[20],7420
same,plate-normalised HSF1 focus index,[20],1.09 (inactive)
CC[C@H]1CN2CCc3cc(OC)c(OC)cc3[C@@H]2C[C@@H]1C[C@H]1NCCc2cc(OC)c(OC)cc21,growth inhibition,[1],99% (active)
same,inhibition,[2],-3% (inactive)
same,growth inhibition,[3],101% (active)
same,period change,[4],0 h (inactive)
same,parasite load remaining,[13],-66.8% (active)
same,viability,[13],76.3%
same,outcome,[5],inactive
same,outcome,[6],inactive
same,outcome,[7],inactive
same,AC50,[8],166 nM (active)
